Bioassay records from PubChem.
Rab9 prom act: Rab9 promoter activation; 2.8% of 320,000 active; Huh7 Rab9 promoter-luciferase reporter, luminescence, 24 h; AID 485297; Potency, µM (titrated, usually from 9.22 µM), inactives show top-dose activation, negative = inhibition, most hits filed as activators; also: % of control where 0% means no effect; nearly all actives have a fitted effect of over 60% in size
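Huh7 cells stably carrying Rab9 promoter–luciferase reporter, plated 1500 cells/well, compound added after 2 h and incubated 24 h at 37 °C; luciferase luminescence then read after 10 min with detection reagent.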
ELG1 genotoxic: genotoxicity induction in ELG1-luciferase HEK293T cells; 1.3% of 330,000 active; Potency, µM (series often up to 46 µM), for inactives: top-dose activity change, positive = activation, actives largely listed as activators; AID 504466; HEK293T ELG1-luciferase reporter, luminescence, 16 h; also: % of control where 0% means no effect; nearly all actives have a fitted effect of over 60% in size
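Luminescence read-out: rising ELG1-luciferase signal, reflecting elevated ELG1 protein under genetic stress, flags genotoxic compounds. Cells were treated for 16 hr at 37 °C before ONE-Glo detection.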
SMN2 splice up: increases expression of the SMN2 splice variant; Potency, µM (doses to about 46.1 µM), without a hit: at the top dose activity change, positive = activation, most hits filed as activators; AID 1458; 2.8% of 210,000 active; HEK293 SMN2-luciferase splicing reporter, luminescence, 30-36 h; also: % of control where 0% means no effect; nearly all actives have a fitted effect of over 55% in size
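qHTS luciferase splicing reporter: luminescence rises when SMN2 exon 7 is included in transfected HEK293 cells. Compound exposure lasted 30-36 h at 37C, with 4.5 mM final sodium butyrate as control, followed by a ONE-Glo read.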
FLuc modulator: firefly luciferase modulation, counter-screen for miR-21 project | 6.9% of 360,000 active | AID 588342 | P08659 | Potency, µM (titrated, usually from 57.5 µM), without a hit: at the top dose activity change, negative = inhibition, most hits filed as inhibitors | purified FLuc, Km substrates, luminescence inhibition;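 also: plate controls were vehicle for no effect and reference inhibitor for full effect; nearly all actives have a fitted effect of over 55% in size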
Target sequence (P08659 whole entry, looked up): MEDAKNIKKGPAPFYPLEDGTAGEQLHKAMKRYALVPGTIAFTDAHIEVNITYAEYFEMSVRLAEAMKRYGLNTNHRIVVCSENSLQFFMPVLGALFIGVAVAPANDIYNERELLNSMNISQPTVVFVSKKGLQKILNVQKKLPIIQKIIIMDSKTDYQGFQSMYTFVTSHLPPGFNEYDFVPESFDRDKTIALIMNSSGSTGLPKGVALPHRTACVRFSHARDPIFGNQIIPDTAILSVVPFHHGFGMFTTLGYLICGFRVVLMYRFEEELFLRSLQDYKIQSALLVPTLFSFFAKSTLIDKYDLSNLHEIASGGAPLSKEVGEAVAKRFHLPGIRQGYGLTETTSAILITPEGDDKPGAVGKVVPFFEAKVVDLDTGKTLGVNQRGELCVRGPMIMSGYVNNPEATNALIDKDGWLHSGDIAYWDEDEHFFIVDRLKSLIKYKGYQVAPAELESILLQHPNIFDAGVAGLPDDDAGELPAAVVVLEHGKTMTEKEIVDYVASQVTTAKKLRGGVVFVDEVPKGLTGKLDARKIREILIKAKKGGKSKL
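Purified P. pyralis luciferase (10nM final) with 10uM D-luciferin and 10uM ATP (Km levels) in 50mM Tris acetate pH 7.5, 10mM Mg acetate, 0.01% Tween-20, 0.05% BSA; qHTS 6-point titration, ~60 µM downward; luminescence read.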
Luc counter: counter-screen: inhibitors of Kinase-Glo firefly luciferase. Q27757. Kinase-Glo luciferase, ATP luminescence, 8 min. Potency, µM (series often up to 38.3 µM), for the others: top-dose activity change, negative = inhibition, hits mostly inhibitors. 0.28% of 200,000 active. AID 1379; also: % is scaled to controls: 0 for no effect and ±100 for the full control effect; nearly all actives have a fitted effect of over 60% in size
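Recombinant Kinase-Glo luciferase, 10 uM ATP (linear range), luciferin; imidazole pH 7.2 / KCl / MgCl2 / Tween / BSA buffer; 8 min RT; luminescence.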
NPC1 prom act: activates the NPC1 promoter; Huh7 NPC1 promoter luciferase reporter, 24 h; Potency, µM (doses to about 9.22 µM), for the others: at the top dose activation, usual class: activators; 2.4% of 320,000 active; also: % of control where 0% means no effect; nearly all actives have a fitted effect of over 60% in size
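Stably transfected Huh7 (NPC1 promoter→luciferase), 1500 cells/well in Opti-MEM + 10% FBS, 2 h settle, then compound 24 h at 37 °C. Luminescence after 10 min with Amplite reagent.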
Active calls of the source: *; ? = inconclusive; · = no result shown; [ ] = remark or other dose. In the library only some 7.5% were active in any assay of this set; here they are far more common. Calls follow the shape of the dose curve; as a rule, active = well fitted curve in the direction sought with a large enough effect; inconclusive = small, poorly fitted or top-dose-only effect, or another doubt; inactive = no such curve, though single readings can be large; an effect the other way counts as inactive or inconclusive. Potency is read from the fitted curve at half-maximal effect.

SMILES | Rab9 prom act | ELG1 genotoxic | SMN2 splice up | FLuc modulator | Luc counter | NPC1 prom act
COc1cc(OC)c(C(=O)Nc2cccc(C(C)=O)c2)cc1OC | ? | ? | -12% | 13µM* | -8% | 18%
CCOc1ccc(C(=O)Nc2ccc(N3CCN(C)CC3)cc2)cc1Br | -3% | 10% | -6% | 6µM* | -3% | 28%
CCc1ccc(-c2cc(C(=O)O)c3ccccc3n2)s1 | 1.4µM* | 16% | · | 0.54µM* | · | 2µM*
O=c1oc2ccccc2c(O)c1/C=N/c1ncccn1 | 3% | 5% | -27% | ? | ? | 2%
COc1ccc(/C=N/NC(=S)Nc2ccccc2[N+](=O)[O-])cc1O | -2% | 5.2µM* | ? | 0.43µM* | -7% | 22%
Nc1nccc(-c2cccs2)n1 | 2% | 0% | 14% | 0% | -1% | -1%
CC(C)CC(=O)Nc1ccc(C(=O)Cn2nc(C(=O)O)c3ccccc3c2=O)cc1 | 1% | 1% | -17% | 5% | 0% | -1%
N/C(=N\OC(=O)c1ccc2c(c1)OCO2)c1cccc([N+](=O)[O-])c1 | ? | ? | -9% | 0.43µM* | -23% | 7%
COCCCNc1oc(/C=C/c2ccccc2)nc1C#N | 1.1µM* | 2.9µM* | · | 3.4µM* | · | 3.5µM*
O=C(NCc1ccccc1)c1cnc(Cl)c(Cl)c1 | 12% | 4% | · | -1% | · | -2%
O=C(NN/C(=N/S(=O)(=O)c1ccc(Cl)cc1)c1ccccc1)c1cccc(Cl)c1 | ? | 16µM* | · | 6µM* | · | 4µM*
Nc1nc2ccccc2[nH]1 | 3% | -2% | -6% | 0% | · | -1%
CCN(CC(=O)Nc1c(F)cccc1F)C(=O)c1ccc(N2CCCCC2)c([N+](=O)[O-])c1 | -3% | 9% | · | -1% | · | 1%
Cc1nc(-c2ccc(NC(=O)Cc3ccccc3)cc2)cs1 | ? | 8% | · | 8.5µM* | · | ?
Cc1cccc(NC(=O)CCC(=O)N/N=C/c2ccc(O)cc2O)c1 | -4% | 8% | · | -3% | · | -8%
CC/C(=N\NC(=O)C1CCCC1)c1ccc(Br)cc1 | 9% | 3% | · | 1% | · | -1%
CC(=O)Nc1ccc(NC(=O)c2cccc(-c3cc4ccccc4oc3=O)c2)cc1 | 3.2µM* | 10% | 10µM* | ? | -2% | ?
COc1ccc(Br)cc1Cn1nnc(C(=O)Nc2ccc3c(c2)OCCO3)c1N | -2% | -7% | · | ? | · | 0%
Cc1cc(C)c(NC(=O)CN2C(=O)CCSc3ccc(S(=O)(=O)N4CCCC4)cc32)c(C)c1 | · | · | · | 1% | · | ·
Cc1cc(C)c(S(=O)(=O)N(C)CC(=O)NCc2ccncc2)c(C)c1 | -3% | 0% | · | -1% | -1% | 0%
Cc1cccc(NC(=O)c2ccc(-c3nc(CSc4ccccc4)c(C)o3)cc2)c1C | · | · | · | -11% | · | ·
O=C(Cn1ccc(C(F)(F)F)n1)N/N=C/c1ccc2c(c1)OCO2 | 6% | ? | · | 19µM* | · | 23%
COc1cc2ccccc2cc1C(=O)Nc1ccc(N2CCN(C(=O)C(C)C)CC2)cc1 | -1% | -13% | · | -8% | · | 2%
O=C(N/N=C/c1cccc(O)c1)c1csc2ccccc12 | -5% | 16% | 0% | 21µM* | -4% | 16%
O=C(CCC1CCCC1)Nc1ccc(Br)cn1 | 2.2µM* | 20% | ? | -4%[2.3 µM] | 3% | ?
SMILES | Rab9 prom act | ELG1 genotoxic | SMN2 splice up | FLuc modulator | Luc counter | NPC1 prom act
Cc1ccc(NC(=O)Nc2ccc3c(c2)CCC3)cc1C | 29% | 14% | · | 1% | · | 30%
Cc1cccc(-c2ccc3ncnc(N(C)Cc4ccco4)c3c2)c1 | 19% | · | · | ? | · | -2%
Cc1nn(-c2ccccc2)c(-n2cccc2)c1C(=O)N1CCN(c2ccccc2)CC1 | · | · | -7% | 2% | · | ·
Cc1nn(-c2ccccc2)c(Cl)c1CN(C(=O)CCl)c1cccc2ccccc12 | -49% | -15% | -56% | 4% | 2% | -19%
CCCC(=O)Nc1ccc(Br)cn1 | 24% | -7% | 23% | -4% | -2% | 0%
Cc1c(CC(=O)NCc2ccccc2Cl)c(=O)oc2cc(O)ccc12 | · | · | 3% | 21µM* | · | ·
Nc1ccc(Nc2nc(-c3cc4ccccc4oc3=O)cs2)cc1 | ? | ? | ? | 2.4µM* | -1% | ?
Cc1ccc2sc(NC(=O)c3ccc4c(c3)OCCO4)nc2c1C | · | · | · | 2.7µM* | · | ·
Cn1c(C(=O)NCc2ccccn2)cc2c(=O)n3ccccc3nc21 | 2µM* | ? | 14µM* | 15µM* | 2% | ?
O=C(N/N=C/c1ccccn1)c1c[nH]c2ccccc12 | 2.8µM* | ? | · | 8.5µM* | · | 2µM*
CC(C)c1cc(C(=O)N/N=C/c2cccnc2)cs1 | -5% | 16% | ? | ? | 0% | -1%
CCOC(=O)c1cccc(NC(=O)CCn2nc(C)c3c(C)n(-c4ccccc4)nc3c2=O)c1 | · | · | · | 0% | · | ·
O=C(Nc1ccncc1)c1ccc2ncsc2c1 | 19% | ? | · | -18% | · | 25%
COc1ccc(-n2cnc3sc(-c4ccccc4)cc3c2=O)cc1 | 0.63µM* | ? | 6.3µM* | ? | 2% | 0.56µM*
CCC(=O)NCCc1sc2nc(-c3ccc(OC)cc3)nn2c1C | · | · | · | 19µM* | · | ·
Cc1cc(NC(=O)c2cccc(COc3ccc(Br)cc3)c2)no1 | 0.45µM* | 0.65µM* | 0.35µM* | 9.5µM* | 6% | 0.35µM*
COC(=O)c1ccc(C(NC(=O)OCc2ccccc2)/C(C)=C/[C@@H](C)C(=O)NCc2cccnc2)cc1 (stereo not given in full) | · | · | -7% | · | -1% | ·
COc1cc(/C=N/Nc2nc3ccccc3[nH]2)ccc1O | 3% | ? | 63% | 4.8µM* | -9% | 4%
CC1CCN(C(=O)c2cc3ccccc3c(=O)o2)CC1 | 1% | 9% | 25% | ? | -1% | 15%
CC(C)(C)OC(=O)COc1ccc(/C=N/NC(=O)CN2CCCCC2)cc1 | 1.1µM* | ? | · | 2% | · | 1.6µM*
CC(=O)Nc1ccc2nc(NC(=O)C(Cl)(Cl)Cl)sc2c1 | 26% | 11% | · | 15µM* | · | 25%
COC(=O)c1c(N)sc(Cc2ccccc2)c1C | 1% | 0% | · | -6% | 0% | -2%
N/C(=N\OC(=O)CCCc1ccccc1)c1ccc(Br)cc1 | -9% | 15% | · | 5% | · | -4%
Cc1nc(N2CCCC2)c2c(C(=O)N3CCN(c4cccc(Cl)c4)CC3)c(C)oc2n1 | · | · | · | -9% | · | ·
CC(=O)c1cnc(Nc2cccc(C)c2)s1 | 2.5µM* | 11% | 18µM* | ? | -1% | ?
